Source: PubChem
Shown are actives, neighbours in structure and some others; about 2% of the full set was active somewhere.
ADAM10 inh: ADAM10 inhibition, QFRET primary screen; 370,000 compounds, 0.62% hits; inhibition, % at 7 µM; AID 720582; O14672; recombinant ADAM10, EDANS/DABCYL FRET peptide cleavage, 3 h;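 active means inhibition above a per-campaign cutoff equal to the mean of compounds falling between control-based bounds plus 3 SD, cut at about 20% in these data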;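 further: 0% = DMSO wells while the 100% control is not disclosed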
ADAM17 inh: inhibitors of human ADAM17. P78536. recombinant ADAM17, EDANS/DABCYL FRET peptide cleavage. inhibition, % at 6.95 µM. 370,000 compounds, 0.83% hits. AID 720648;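 active means inhibition above the mean of compounds lying between control limits plus 3 SD, set per campaign, cut at about 8.5% in these data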;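 further: 0% = DMSO-only wells as the low control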
NPR2 activator: GC-B (human) receptor activation; P20594; HEK293-GC-B cells, CNP EC30, cGMP TR-FRET; 0% at EC30 CNP, 100% saturating CNP; activation, % at 10 µM; 370,000 compounds, 0.11% hits; AID 1920062;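 active means activation at 10 µM reaching about 35% in either raw or pattern-adjusted values, limit read from the data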
GC-A act: GC-A (human) enzyme activation; P16066; HEK293 GC-A cells, cGMP TR-FRET, EC30 ANP; 0% at EC30 ANP, 100% saturating ANP; activation, % at 10 µM; 370,000 compounds, 0.14% hits; AID 1671463; in the data active means activation above about 40%
FAS-TE inh: blocks the thioesterase domain of human fatty acid synthase; recombinant FAS-TE, OMFH fluorogenic substrate, fluorescence endpoint; P49327; 360,000 compounds, 0.67% hits; inhibition, % at 15 µM;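 active means compounds whose normalised, plate-corrected inhibition of enzyme fluorescence in the single-dose primary screen is 50% or more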;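 further: 0% = DMSO with enzyme and 100% = substrate without enzyme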
ADAM10 confirm: human ADAM10 inhibition, confirmation | AID 743208 | shares compounds with ADAM10 inh | 2,100 compounds, 1% hits | ADAM10 QFRET peptide cleavage, EDANS fluorescence | inhibition, % at 6.95 µM;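 active means inhibition above about 20% chosen separately for each screening run, limit read from the data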;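 further: 0% = DMSO wells and 100% = marimastat wells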
ADAM17 ctr: counter-screen for ADAM10 exosite inhibitors: inhibitors of human ADAM17; shares compounds with ADAM10 inh; ADAM17 QFRET peptide cleavage, EDANS fluorescence; inhibition, % at 6.95 µM; AID 743214; 2,100 compounds, 0.5% hits;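 active means mean triplicate inhibition above the solvent-only control wells' mean plus 3 SD, cut at about 12% in these data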;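 further: 0% = DMSO wells and 100% = marimastat wells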
ADAM10 ctr: inhibits human ADAM10 in ADAM17 exosite counter-screen; shares compounds with ADAM17 inh; recombinant ADAM10, EDANS/DABCYL FRET peptide cleavage, 3 h; inhibition, % at 6.95 µM; 2,900 compounds, 47% hits; AID 743256;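 active means mean inhibition over the triplicate runs exceeds the activity threshold set in the earlier primary screen, cut at about 20% in these data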;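 further: 0% = DMSO wells and 100% = marimastat wells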
ADAM17 confirm: human ADAM17 inhibition, confirmation. shares compounds with ADAM17 inh. recombinant ADAM17, EDANS/DABCYL QFRET peptide cleavage. inhibition, % at 6.95 µM. 2,900 compounds, 65% hits. AID 743257;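 active means mean inhibition across replicates above the hit cutoff set in the primary screen, cut at about 8.5% in these data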;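 further: 0% = DMSO wells and 100% = marimastat wells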
An asterisk follows results filed as active.

How did C=CC[C@@H](CC(=O)N(CCO)Cc1ccccc1)C(=O)N[C@H](COC(=O)[C@@H](CC=C)Cc1ccc(F)cc1)c1ccccc1 do in these assays?
ADAM10 inh: 34*; ADAM17 inh: 15*; NPR2 activator: -6; GC-A act: -9; FAS-TE inh: 26; ADAM10 confirm: 9; ADAM17 ctr: 4; ADAM10 ctr: 33*; ADAM17 confirm: 17*

Results for O=C(CCSCc1ccc(Cl)cc1)NCCC1=CCCCC1 ?
ADAM10 inh: 5; ADAM17 inh: 2; NPR2 activator: -7; GC-A act: 0; FAS-TE inh: 17

Results for CCOC(=O)c1c(-c2ccccc2)csc1NC(=O)CSc1nc(N)cc(N)n1 ?
ADAM10 inh: 26*; ADAM17 inh: 13*; NPR2 activator: 7; GC-A act: -1; FAS-TE inh: 10; ADAM10 confirm: 5; ADAM17 ctr: 1; ADAM10 ctr: 11; ADAM17 confirm: 9.8*

What do the screens show for `CCC(=O)N(C)C[C@@H]1[C@H](c2ccc(C3=CCCCC3)cc2)[C@H](CO)N1C(=O)CC`?
ADAM10 inh: 0; ADAM17 inh: 0; NPR2 activator: -3; GC-A act: 2

How did CCCCCN1CCCCC(NC(=O)c2cccc(F)c2)C1=O (centres undefined) do in these assays?
ADAM10 inh: -4; ADAM17 inh: -1; NPR2 activator: 2; GC-A act: -2

Results for O=C(/C=C/c1cccc([N+](=O)[O-])c1)N1CCOCC1 ?
ADAM10 inh: 7; ADAM17 inh: 5; NPR2 activator: 3; GC-A act: -1; FAS-TE inh: -8

How did Cc1cc(C)cc(NC(=O)C(OC(=O)c2cccs2)c2ccccc2)c1 (centres undefined) do in these assays?
ADAM10 inh: 21*; ADAM17 inh: 11*; NPR2 activator: -14; GC-A act: -35; FAS-TE inh: 24; ADAM10 confirm: 5; ADAM17 ctr: 2; ADAM10 ctr: 11; ADAM17 confirm: 8

How did O=S(=O)(NC1c2cccc3cccc(c23)C1Sc1ncccn1)c1ccc(Cl)cc1 (centres undefined) do in these assays?
ADAM10 inh: 25*; ADAM17 inh: 9.7*; NPR2 activator: 6; GC-A act: -7; FAS-TE inh: 16; ADAM10 confirm: 7; ADAM17 ctr: 4; ADAM10 ctr: 28*; ADAM17 confirm: 14*

Results for C[C@H](NC(=O)c1nc[nH]c1C(=O)N[C@@H](Cc1ccccc1)C(=O)OCc1ccccc1)C(=O)OC(C)(C)C ?
ADAM10 inh: 24*; ADAM17 inh: 11*; NPR2 activator: 4; GC-A act: -2; FAS-TE inh: 28; ADAM10 confirm: 10; ADAM17 ctr: 3; ADAM10 ctr: 26*; ADAM17 confirm: 14*

What do the screens show for `Cc1ccc(S(=O)(=O)CNC(=S)c2cccc(C)c2)cc1`?
ADAM10 inh: 10; ADAM17 inh: 2; NPR2 activator: 2; GC-A act: 0; FAS-TE inh: 0

How did Cc1ccc2c(c1)/C(=C/c1ccccc1C)C(=O)N2 do in these assays?
ADAM10 inh: 0; ADAM17 inh: 2; NPR2 activator: 7; GC-A act: -5; FAS-TE inh: 0

How did CC(C)(C)c1ccc(-c2noc(CCC(=O)NC3CC3)n2)cc1 do in these assays?
ADAM10 inh: -4; ADAM17 inh: -5; NPR2 activator: -7; GC-A act: -5

Results for COc1cccc(NC(=O)CC2SC(=Nc3ccccc3)NC2=O)c1 (centres undefined) ?
ADAM10 inh: -3; ADAM17 inh: -1; NPR2 activator: -6; GC-A act: -2; FAS-TE inh: -1

Results for C[C@@]12C(=O)N(c3ccccc3)C(=O)N1[C@@H]1c3ccccc3OC[C@@H]1[C@H]2c1ccccc1 ?
ADAM10 inh: 15; ADAM17 inh: 3; NPR2 activator: 6; GC-A act: -1; FAS-TE inh: 32

Results for C=CC[C@@H](Cc1ccc(F)cc1)C(=O)OC[C@H]1CCCN1C(=O)[C@@H](CC=C)CC(=O)N[C@H](CO)Cc1ccccc1 ?
ADAM10 inh: 13; ADAM17 inh: 1; NPR2 activator: 4; GC-A act: -2; FAS-TE inh: 13

How did Cc1cccc(C2=NN(c3ccccc3)[C@@H](C(=O)N3CCOC3=O)[C@@H]2C)c1 do in these assays?
ADAM10 inh: -62; ADAM17 inh: -17; NPR2 activator: 3; GC-A act: -2; FAS-TE inh: 19

How did O=C(CSc1nc2ccccc2nc1N1CCCC1)N1CCN(c2cccc(C(F)(F)F)c2)CC1 do in these assays?
ADAM10 inh: -21; ADAM17 inh: -3; NPR2 activator: 7; GC-A act: -2

What do the screens show for `O=S(=O)(c1c(F)cccc1F)N(CCc1ccc(F)cc1)C[C@@H](O)COCc1ccccc1`?
ADAM10 inh: 27*; ADAM17 inh: 15*; NPR2 activator: -1; GC-A act: -7; FAS-TE inh: 30; ADAM10 confirm: 7; ADAM17 ctr: 1; ADAM10 ctr: 39*; ADAM17 confirm: 19*

How did CCCN(CC(=O)Nc1cccc(Br)c1)CC(=O)Nc1ccc(F)c(F)c1F do in these assays?
ADAM10 inh: 32*; ADAM17 inh: 21*; NPR2 activator: -10; GC-A act: -2; FAS-TE inh: 41; ADAM10 confirm: 2; ADAM17 ctr: 1; ADAM10 ctr: 29*; ADAM17 confirm: 15*

How did CC(=O)c1cccc(NC(=O)C(OC(=O)c2ccccc2NS(=O)(=O)c2cccs2)c2ccccc2)c1 (centres undefined) do in these assays?
ADAM10 inh: 21*; ADAM17 inh: 10*; NPR2 activator: 5; GC-A act: -2; FAS-TE inh: 30; ADAM10 confirm: 13; ADAM17 ctr: 5; ADAM10 ctr: 12; ADAM17 confirm: 18*
